Assay results from PubChem BioAssay AID1117270 (Broad Institute, 2014).
Measured potencies and affinities stand elsewhere. Calls of active or inactive are those of the source.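 How the source made its calls: active means compounds with a valid dose curve toward the stimulated control whose half-maximal dose is at most twice the top dose; inconclusive means curve fit judged invalid or of poor quality; inactive means the rest.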

experiment: SELE mRNA upregulation in endothelial cells – cell-based, HUVEC, RT-qPCR, dry powder, orthogonal assay for E-selectin inducer project, confirmation (AID 1117270); details: 7 h; at 38 µM unless noted

Max activity, inactive:
O=C(O)C1CCN(c2nc(-c3ccccc3)c3cc(Br)ccc3n2)CC1 -4.71% [at 0.038 µM]
OCc1ccc(-c2nn(Cc3ccccc3)c3ccccc23)o1 6.5% [at 2.6 µM]
CNc1ccccc1C(C)(C)c1cc(-c2cccc(OC)c2)no1 -5.8% [at 0.0001 µM]
Cc1ccc(CSc2nc3[nH]ncc3c(=O)[nH]2)cc1 8.8% [at 0.0001 µM]
Cc1cc2ccccc2n1CCNC(=O)COc1ccc2ccccc2c1 9.31% [at 10 µM]
Cc1cc(C)c(S(=O)(=O)NCCn2c(C)cc3ccccc32)c(C)c1 -91.1%
CCc1ccc(-n2c(=S)sc3c(=O)n(-c4ccccc4C)c(SCC(=O)O)nc32)cc1 9.28% [at 10 µM]
Cc1cc2cc(CNC(=O)Nc3cccc(Cl)c3)ccc2n1C 7.76% [at 1.2 µM]
COc1ccc(Nc2ccccc2N)cc1 12.2%
Cc1ccc(S(=O)(=O)NCc2ccc3c(c2)cc(C)n3C)cc1 4.64%
O=C(c1c(F)cccc1F)N(Cc1ccccc1)Cc1ccccc1 -17.4% [at 0.16 µM]
COc1cc(CC2C(=O)Nc3ccccc32)cc(C)c1O (centres undefined) 8.57% [at 0.038 µM]
CCc1cccc2c1NC1(CCCC1)CC2C (centres undefined) 7.51% [at 5 µM]
Cc1cc2cc(CNC(=O)Nc3ccc(Cl)c(Cl)c3)ccc2n1C -8.31%
